The source of these data is the antibiotic and cytotoxicity screens of Wong et al. (2023).

About 1,500 (3.8%) of roughly 39,000 compounds were called active. The sample holds actives, similar compounds and a random draw of the others, so the mix is not that of the screen.

For the assay, the system named is HSkMC (human skeletal muscle cells). The experiment in a line: cytotoxicity call (relative viability < 0.9). The following applies: 10 µM.
Take `Cc1ccc(S(=O)(=O)N[C@@H](Cc2ccccc2)C(=O)NCCn2cc(CCC(=O)NO)nn2)cc1`: the cytotoxicity call was “inactive”.

Take `C[C@@H]1CC=CC[C@H](c2ccc3c(c2)OCO3)NC(=O)[C@@H](Cc2ccccc2)N(C)C(=O)c2ccccc2O1`: the cytotoxicity call is “inactive”.

`C/C(=C\CO)CC[C@H](C)CCC[C@H](C)CCCC(C)C`: the cytotoxicity call is “inactive”.

As to `C[C@H](CO)N1C[C@H](C)[C@@H](CN(C)Cc2ccc3c(c2)OCO3)Oc2ccc(NC(=O)Cn3cnnn3)cc2CC1=O`, the cytotoxicity call is “inactive”.

As for `COCC#Cc1ccc2c(c1)O[C@H](CN(C)C(=O)c1ccccc1)[C@@H](C)CN([C@@H](C)CO)S2(=O)=O`, the cytotoxicity call was “inactive”.

On to `C[C@H]1CCCCO[C@H](CN(C)Cc2ccc(C(F)(F)F)cc2)[C@@H](C)CN([C@@H](C)CO)C(=O)c2cc(NC(=O)Nc3ccc(F)cc3)ccc2O1`, for which the cytotoxicity call is “inactive”.

Consider `CCS(=O)(=O)Nc1ccc2c(c1)/C(=C(/Nc1ccc(CN3CCCCC3)cc1)c1ccccc1)C(=O)N2`, for which the cytotoxicity call was “active”.

For the molecule `C=CCOC(=O)[C@@H]1[C@H]2C(=O)O[C@H](c3ccccc3)[C@H](c3ccccc3)N2[C@H](c2ccc(OCCOC(=O)[C@H]3C[C@H]4C(=O)N[C@@H](CCCCN(C)C)C(=O)N4[C@H]3c3cccc(OCCO)c3)cc2)[C@@]12C(=O)Nc1ccc(I)cc12`, the cytotoxicity call is “inactive”.

Take `C[C@H]1CN([C@@H](C)CO)C(=O)c2c(c3ccccc3n2C)-c2ccccc2CO[C@@H]1CN(C)Cc1cccc(C(F)(F)F)c1`: the cytotoxicity call was “active”.

For `CCC(=O)OCN1C(=O)C=CC1=O`, the cytotoxicity call is “inactive”.

For `CCn1c(N)c(C(N)=O)sc1=S`, the cytotoxicity call is “inactive”.

Take `C[C@H]1CCCCO[C@@H](CN(C)C(=O)Nc2ccc(C(F)(F)F)cc2)[C@@H](C)CN([C@@H](C)CO)C(=O)c2cc(NS(=O)(=O)c3ccc(Cl)cc3)ccc2O1`: the cytotoxicity call is “inactive”.

As to `O=C(C[C@H]1C[C@@H]2c3cc(NC(=O)Nc4ccc(C(F)(F)F)cc4)ccc3O[C@@H]2[C@H](CO)O1)NC1CCCCC1`, the cytotoxicity call is “inactive”.

As for `C[C@@H]1CN([C@@H](C)CO)C(=O)Cc2cc(NC(=O)Nc3cccc4ccccc34)ccc2O[C@@H]1CN(C)CC1CCCCC1`, the cytotoxicity call is “inactive”.

In the case of `CS(=O)(=O)[C@H]1CCNC1`, the cytotoxicity call is “inactive”.

In the case of `CC(C)c1cc(C(C)C)c(CC(=O)NS(=O)(=O)Oc2c(C(C)C)cccc2C(C)C)c(C(C)C)c1`, the cytotoxicity call was “active”.

Regarding `C[C@H](CO)N1C[C@H](C)[C@@H](CN(C)S(=O)(=O)c2cn(C)cn2)Oc2ccc(NC(=O)C3CCCCC3)cc2CC1=O`, the cytotoxicity call was “inactive”.

As for `C[C@@H]1CCCCO[C@H](CN(C)S(=O)(=O)c2ccccc2)[C@H](C)CN([C@@H](C)CO)C(=O)c2cc(NC(=O)Nc3cccc4ccccc34)ccc2O1`, the cytotoxicity call was “inactive”.

Take `Cc1noc(C)c1NC(=O)Nc1ccc2c(c1)CC(=O)N([C@@H](C)CO)C[C@H](C)[C@H](CN(C)S(=O)(=O)c1cccs1)O2`: the cytotoxicity call was “inactive”.

For `COc1cccc2c1C(=O)c1c(O)c3c(c(O)c1C2=O)C[C@](O)(C(C)=O)C[C@H]3O[C@H]1C[C@@H](N)[C@@H](O)[C@@H](C)O1`, the cytotoxicity call was “active”.

`O=C([C@H]1[C@H](CO)[C@H]2Cn3c(cccc3=O)[C@H]2N1C(=O)C1CCCC1)N1CCOCC1`: the cytotoxicity call was “inactive”.

`C[C@@H]1CCCCO[C@@H](CN(C)Cc2ccc(Cl)c(Cl)c2)[C@@H](C)CN([C@@H](C)CO)C(=O)c2cc(NS(=O)(=O)c3cn(C)cn3)ccc2O1`: the cytotoxicity call was “inactive”.

Turning to `C[C@@H]1CN([C@@H](C)CO)C(=O)c2cc(NS(=O)(=O)c3cn(C)cn3)ccc2O[C@H]1CN(C)C(=O)Nc1ccc2c(c1)OCO2`, the cytotoxicity call was “inactive”.

Take `C[C@@H]1CCCCO[C@H](CN(C)Cc2ccc(Cl)c(Cl)c2)[C@H](C)CN([C@@H](C)CO)C(=O)c2cc(NS(=O)(=O)c3ccc(F)cc3)ccc2O1`: the cytotoxicity call was “active”.

Turning to `C=CCOC(=O)[C@@H]1[C@H]2C(=O)O[C@H](c3ccccc3)[C@H](c3ccccc3)N2[C@H](c2ccccc2OCCO)[C@@]12C(=O)Nc1ccc(I)cc12`, the cytotoxicity call is “inactive”.

In the case of `COC(=O)C1(C)CCCC2(C)c3ccc(C(C)C)cc3C(=O)CC12` (stereo not given), the cytotoxicity call was “inactive”.

Turning to `CC(C)N1C[C@H](C)[C@@H](CN(C)Cc2ccc(Oc3ccccc3)cc2)Oc2c(NC(=O)C3CCN(C)CC3)cccc2C1=O`, the cytotoxicity call was “inactive”.

`COc1ccc(NC(=O)Nc2ccc3c(c2)C(=O)N([C@@H](C)CO)C[C@@H](C)[C@@H](CN(C)Cc2ccc(C(F)(F)F)cc2)OCCCC[C@H](C)O3)cc1`: the cytotoxicity call is “inactive”.

For `C=CCC[C@@H](Cc1ccc(F)cc1)C(=O)O[C@@H](CNC(=O)[C@@H](CC=C)CC(=O)N[C@@H](CO)Cc1ccccc1)c1ccccc1`, the cytotoxicity call is “active”.

Turning to `COc1ccc(NC(=O)N(C)C[C@H]2Oc3c(NC(=O)c4cnccn4)cccc3C(=O)N([C@@H](C)CO)C[C@H]2C)cc1`, the cytotoxicity call was “inactive”.

In the case of `COc1ccc(S(=O)(=O)N(C)C[C@H]2Oc3ccc(NC(=O)Cn4cnnn4)cc3CC(=O)N([C@@H](C)CO)C[C@@H]2C)cc1`, the cytotoxicity call was “inactive”.

`C[C@@H]1CN([C@H](C)CO)C(=O)c2c(c3ccccc3n2C)-c2ccccc2CO[C@@H]1CN(C)S(=O)(=O)c1ccc(C(F)(F)F)cc1`: the cytotoxicity call was “inactive”.

For `C[C@@H]1CN([C@@H](C)CO)C(=O)c2cc(NC(=O)Nc3cccc4ccccc34)ccc2O[C@@H]1CN(C)C(=O)Nc1ccc(F)cc1`, the cytotoxicity call is “inactive”.

Turning to `C[C@H](CO)N1C[C@H](C)[C@@H](CN(C)C(=O)c2ccccc2)OCCCC[C@H](C)Oc2ccc(NC(=O)Nc3cccc4ccccc34)cc2C1=O`, the cytotoxicity call is “inactive”.

On to `CCC(=O)OCC(=O)C1(OC(=O)CC)C(C)CC2C3CCC4=CC(=O)C=CC4(C)C3(Cl)C(O)CC21C` (stereo not given), for which the cytotoxicity call is “inactive”.

Consider `CS(=O)(=O)Nc1ccc2c(c1)[C@@H]1C[C@@H](CC(=O)NCc3ccc(-c4ccccc4)cc3)O[C@H](CO)[C@@H]1O2`, for which the cytotoxicity call is “inactive”.

Take `C[C@H](CO)N1C[C@H](C)[C@H](CN(C)C(=O)Nc2ccc(C(F)(F)F)cc2)OCCCC[C@H](C)Oc2ccc(NC(=O)Cc3ccccc3)cc2C1=O`: the cytotoxicity call was “inactive”.

With `C[C@H](CO)N1C[C@H](C)[C@H](CN(C)Cc2ccc(Cl)c(Cl)c2)Oc2ccc(NS(=O)(=O)c3cccs3)cc2CC1=O`, the cytotoxicity call is “inactive”.

Consider `C[C@@H]1CN([C@@H](C)CO)C(=O)c2cc(NC(=O)Nc3ccccc3)ccc2O[C@@H]1CN(C)Cc1ccc(-c2ccccc2)cc1`, for which the cytotoxicity call was “active”.

With `CN1C(=O)c2cc(NC(=O)Nc3ccccc3F)ccc2OC[C@@H]2O[C@H](CC(=O)NCc3ccc(-c4ccccc4)cc3)CC[C@H]21`, the cytotoxicity call is “inactive”.

Consider `O=C(O)[C@@H]1CCCNC1`, for which the cytotoxicity call is “inactive”.

As to `C[C@@H]1CN([C@@H](C)CO)C(=O)c2cc(NC(=O)Nc3ccc(F)cc3)ccc2O[C@@H]1CN(C)CC1CCCCC1`, the cytotoxicity call is “inactive”.

`Cc1ccc(S(=O)(=O)Nc2ccc3c(c2)C(=O)N([C@@H](C)CO)C[C@@H](C)[C@@H](CN(C)Cc2ccc(C(F)(F)F)cc2)OCCCC[C@@H](C)O3)cc1`: the cytotoxicity call was “active”.

Take `CS(=O)(=O)Nc1ccc2c(c1)[C@@H]1C[C@@H](CC(=O)NCc3ccc(-c4ccccc4)cc3)O[C@@H](CO)[C@@H]1O2`: the cytotoxicity call is “active”.

With `CN1CCC(Nc2nc(Nc3ccc(Oc4ccccc4)cc3)c3c(O)ncc(Br)c3n2)CC1`, the cytotoxicity call is “active”.

Regarding `CC1CC(OC(=O)c2ccccc2O)CC(C)(C)C1` (stereo not given), the cytotoxicity call was “active”.

In the case of `CN(C)CC#Cc1ccc([C@H]2[C@@H](CO)N3CCCCN(C(=O)CN(C)C)C[C@@H]23)cc1`, the cytotoxicity call was “inactive”.

On to `O=C1N[C@H](Cc2c[nH]c3ccccc23)COC(=O)[C@@H](Cc2ccc(F)cc2)CCC=CC[C@H]1CC(=O)N(CCO)Cc1ccccc1`, for which the cytotoxicity call was “inactive”.

Turning to `O=C1N(CCS(=O)(=O)c2ccccc2)Cc2ccccc2C[C@@]12COC(c1ccc(OCCCO)cc1)=N2`, the cytotoxicity call was “active”.

On to `C=CCNC(=O)[C@@H]1[C@H]2C(=O)O[C@H](c3ccccc3)[C@H](c3ccccc3)N2[C@H](c2ccc(O)cc2)[C@@]12C(=O)N(C(=O)OCCOC)c1ccc(C#Cc3ccc(OC)cc3)cc12`, for which the cytotoxicity call is “inactive”.

As to `C[C@H](CO)N1C[C@H](C)[C@@H](CN(C)Cc2ccc(Cl)c(Cl)c2)Oc2ccc(NC(=O)Nc3ccc(F)cc3)cc2C1=O`, the cytotoxicity call was “inactive”.

Consider `C[C@@H]1CN([C@H](C)CO)C(=O)c2c(c3ccccc3n2C)-c2ccccc2CO[C@H]1CN(C)C(=O)c1cc(Cl)cc(Cl)c1`, for which the cytotoxicity call was “active”.

As for `NC(=O)C1CCCN1C(=O)C(Cc1c[nH]cn1)NC(=O)C1CCC(=O)N1` (stereo not given), the cytotoxicity call is “inactive”.

Regarding `C[C@@H]1CN([C@H](C)CO)C(=O)Cc2cc(NS(=O)(=O)c3cccs3)ccc2O[C@H]1CN(C)Cc1ccc(-c2ccccc2)cc1`, the cytotoxicity call is “inactive”.

Regarding `C[C@@H]1CCCCO[C@@H](CN(C)Cc2ccccc2)[C@@H](C)CN([C@H](C)CO)C(=O)c2cc(NC(=O)Nc3cccc4ccccc34)ccc2O1`, the cytotoxicity call is “inactive”.

With `COc1ccc2c3c([nH]c2c1)[C@H](CO)N(Cc1ccccc1)C[C@]13CCN(CC1)C(=O)Nc1cccc(c1)F`, the cytotoxicity call was “inactive”.

On to `C[C@@H]1CN([C@@H](C)CO)C(=O)c2cc(NC(=O)Nc3ccc(C(F)(F)F)cc3)ccc2O[C@H]1CN(C)S(=O)(=O)c1ccc(F)cc1`, for which the cytotoxicity call is “inactive”.

For `C[C@@H]1CCCCO[C@H](CN(C)C(=O)Nc2ccc(C(F)(F)F)cc2)[C@H](C)CN([C@H](C)CO)C(=O)c2cc(NS(=O)(=O)c3ccc(Cl)cc3)ccc2O1`, the cytotoxicity call is “inactive”.

With `C[C@@H]1CN([C@@H](C)CO)S(=O)(=O)c2ccc(-c3cncnc3)cc2O[C@H]1CN(C)C(=O)Cc1cccnc1`, the cytotoxicity call is “inactive”.

As to `C[C@@H]1CN([C@@H](C)CO)C(=O)c2cc(NC(=O)c3ccccc3)ccc2O[C@@H](C)CCCCO[C@H]1CN(C)C(=O)c1ccccc1`, the cytotoxicity call was “inactive”.

Take `CC1CC2C3CCC4=CC(=O)C=CC4(C)C3(Cl)C(O)CC2(C)C1(OC(=O)c1ccco1)C(=O)CCl` (stereo not given): the cytotoxicity call was “active”.

Consider `COc1cccc(CNC(=O)C[C@H]2C=C[C@H](NC(=O)C3CCOCC3)[C@H](CO)O2)c1`, for which the cytotoxicity call is “inactive”.

As for `C[C@@H]1CCCCO[C@@H](CN(C)S(=O)(=O)c2cccs2)[C@@H](C)CN([C@@H](C)CO)C(=O)c2cc(NC(=O)Nc3cccc4ccccc34)ccc2O1`, the cytotoxicity call was “inactive”.

Consider `C[C@@H]1CCCCO[C@H](CN(C)S(=O)(=O)c2cccs2)[C@@H](C)CN([C@H](C)CO)C(=O)c2cc(NC(=O)Nc3ccc(C(F)(F)F)cc3)ccc2O1`, for which the cytotoxicity call was “inactive”.

Regarding `COc1ccc(S(=O)(=O)N(C)C[C@H]2OCCCC[C@@H](C)Oc3ccc(NC(=O)Nc4ccccc4)cc3C(=O)N([C@@H](C)CO)C[C@@H]2C)cc1`, the cytotoxicity call was “inactive”.
